Experimental data reported in PubChem BioAssay AID445 (National Center for Advancing Translational Sciences (NCATS), 2006).
Out of some 110,000 compounds screened, about 40 (0.04%) were called active. Inconclusive results (about 22%) are left out. Calls follow the shape of the dose curve; as a rule, active = well fitted curve in the direction sought with a large enough effect in the signal ratio (not every such curve was filed as active); inconclusive = small, poorly fitted or top-dose-only effect, or a change in a side signal; inactive = flat fitted curve, though single readings scatter; the % refers to the signal ratio. Shown is part of a subset that was picked to be rich in actives.

test: IkB Signaling; details: ABC-DLBCL IkBa-CBG/CBR dual luciferase ratio, 4 h; series mostly up to 57.1 µM; IkBa stabilization activation: at the top concentration;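 as to IkBa stabilization activation: 0% = basal untreated cells and 100% = reference inhibitor full response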
Excerpt: NIH Molecular Libraries Screening Centers Network [MLSCN]
NIH Chemical Genomics Center [NCGC]
Nuclear factor kappa-B (NF-kappa-B) plays an important role in normal B cell development and survival. Diffuse large B cell lymphoma (DLBCL) is the most commonly observed type of non-Hodgkin's lymphoma. Gene expression analysis has identified an activated B cell-like subtype of DLBCL (ABC-DLBCL) which expresses known NF-kappa-B target genes. […] However, targets upstream of IKK have been largely unexplored and so nodes upstream of IKK in the NF-kappa-B pathway remain untested due to the lack of chemical probes.
A cell-sensor assay for I-kappa-B-alpha stabilization was developed with NIH investigator Dr. R. Eric Davis in Dr. Louis M. Staudt's laboratory. The assay uses green (CBG68) and red (CBR) emitting beetle luciferases [Chroma-Glo(TM) developed by Promega Corp.] where the green luciferase is fused to I-kappa-B-alpha and the red luciferase is present in its native state. Both luciferase genes are stably present in the OCI-Ly3 human ABC DLBCL cell line, but their expression is under the control of tetracycline-inducible promoters. Following the addition of doxycycline to induce expression of the luciferases, the green luminescence in control cultures rises only slowly because the CBG fusion partner I-kappa-B-alpha is targeted by IKK activity for rapid degradation. In contrast, green luminescence rises rapidly in the presence of proteasome inhibitors or IKK inhibitors. The rise in red luminescence of CBR is not affected by proteasome or IKK inhibitors, and serves as normalization for cell number and nonspecific effects. Compounds were screened as a concentration-titration series that ranged from 57 uM to 0.7 nM.
NCGC Assay Protocol Summary:
Cells were seeded in 1536-well plates at 5000 cells/3ul in IMDM medium containing 0.5% FBS, w/o phenol red, L-glutamine, 25 mM HEPES, 3 mg/ml sodium bicarbonate. After centrifugation for 1 min. at 1000 rpm, 23 nl of compounds or DMSO were delivered to each well using a pin tool. Then 1ul 80ng/ml doxycycline was dispensed into white solid 1536-well plates and the plates were incubated at 37C/5% C02 in a cell incubator for 4 hrs. Then 4 ul Chroma-Glo luminescent substrate mix (Promega) was added to each well. The plate was incubated at R.T. for 10-15 min. The plates were measured on a ViewLux plate reader for green luminescence (540/20 nm filter) and red luminescence (618/8 nm filter). The green and red luminescent signals were corrected for red and green luminescence filter overlap using previously determined filter calibration constants (determined using the procedure outlined in the Promega Technical Manual). The %Activity was determined from the ratio of corrected green/red luminescent values. Green luminescent and ratio %Activity was determined by normalizing to the difference in signal between basal cells (0% Activity) and cells incubated with 10 uM of the proteasome inhibitor MG-132 (100% Activity). Red luminescent %Activity was normalized to the difference between red luminesence in basal cells (0%Activity) and zero luminescence (-100% Activity).
Concentration-response curves were fitted to the signals arising from the green luminescence (I-kappa-B-alpha-luciferase fusion; IkB-luc) and the red luminescence (unfused luciferase; luc) as well as the calculated ratio. The concentration-effect curves were then classified based on curve quality (r2), response magnitude and degree of measured activity. Compounds were then categorized based on their concentration-response curves for all three datasets (Ikb-luc, luc and ratio).
Keywords: IKK, I-kappa-B, IkB, IkBa, cytotoxicity, luminescence, MLSMR, MLSCN, NIH Roadmap, qHTS, NCGC
Potency is read from the fitted curve at half-maximal effect.

Row | Structure (SMILES) | IkBa stabilization activation | Potency
1 | CSc1cccc(NC(=O)CN2C(=O)CCc3cc(S(=O)(=O)N4CCCCC4)ccc32)c1 | 3.58% (inactive) | 
2 | CN1C(=O)c2[nH]nc(-c3ccc(F)cc3)c2C1c1ccccn1 (stereo not drawn) | 2.45% (inactive) | 
3 | Cc1cc2c(cc1S(=O)(=O)CCC(=O)Nc1ccc(OC(F)(F)F)cc1)OCC(=O)N2 | 6.21% (inactive) | 
4 | Cc1cc(C)cc(OCC(=O)Nc2c(C(=O)c3ccccc3)oc3ccccc23)c1 | -1.32% (inactive) | 
5 | CCOc1ccc(N(CC)C(=O)c2noc3c2COc2ccc(C)cc2-3)cc1 | -0.625% (inactive) | 
6 | COCCNC(=O)c1cc(-c2cccc(Cl)c2)on1 | 68.5% (inactive) | 
7 | COc1ccc(CNS(=O)(=O)c2ccc(-c3cnc(C4CC4)o3)cc2)cc1 | -0.844% (inactive) | 
8 | O=c1cc(-c2ccccc2)n2c(SCc3ccccc3)nnc2[nH]1 | 49.6% (inactive) | 
9 | O=C(NCCCO)C(=O)Nc1c2c(nn1-c1ccccc1)CSC2 | -1.36% (inactive) | 
10 | Cc1cc(C)cc(NS(=O)(=O)c2ccc(-c3cc(C)no3)s2)c1 | 2.64% (inactive) | 
11 | CC1CCN(S(=O)(=O)c2ccc3c(c2)N(CC(=O)NCc2ccccc2Cl)C(=O)CO3)CC1 | 2.09% (inactive) | 
12 | COc1cc(NC(=O)C2=CC(c3ccco3)=NS(=O)(=O)N2C)cc(OC)c1OC | 1.1% (inactive) | 
13 | CC(=O)c1ccc(Oc2cc(C)nc(-n3nc(C)cc3C)n2)cc1 |  | 6.31 µM (active)
14 | COc1cc(OC)c(OC)cc1/C=C/c1nc2ccccc2c(=O)n1-c1ccc(Br)c(C)c1 | -1.32% (inactive) | 
15 | COc1ccc(CCNC(=O)Cn2c(=O)cc(C(F)(F)F)c3c(C)nn(C)c32)c(OC)c1 | 0.371% (inactive) | 
16 | COC(=O)C1=C(c2ccccc2)c2ccccc2S(=O)(=O)N1CC(=O)Nc1ccccc1C(F)(F)F | -1.32% (inactive) | 
17 | Cc1cccc(NC(=O)CSc2nc3c([nH]c4ccccc43)c(=O)n2-c2cc(C)cc(C)c2)c1 | -1.03% (inactive) | 
18 | Cc1ccc(-c2nn(CCC(=O)Nc3ccc(OC(F)(F)F)cc3)c(=O)c3ccccc23)cc1 | -1.64% (inactive) | 
19 | CCc1nc2onc(C)c2c(=O)n1CC(=O)O | 2.07% (inactive) | 
20 | Cc1ccc(Cl)cc1N1CCN(C(=O)c2cn(C)c3ccc(S(=O)(=O)N(C)C4CCCCC4)cc3c2=O)CC1 | -0.507% (inactive) | 
21 | O=C(NCCc1ccccc1)C(=O)NCC(c1ccco1)S(=O)(=O)c1ccccc1 (stereo not drawn) | -1.39% (inactive) | 
22 | Cn1c(=O)c2c(ncn2CC(=O)Nc2cccc(C(F)(F)F)c2)n(C)c1=O | 6.05% (inactive) | 

Row | Structure (SMILES) | IkBa stabilization activation | Potency
23 | Cc1ccc(N2CC(C(=O)Nc3ccc(N(C)C)cc3)CC2=O)cc1Cl (stereo not drawn) | 1.8% (inactive) | 
24 | COc1ccc(-n2c(C)nc3c(cnn3-c3ccc(F)cc3)c2=O)cc1 | -2.95% (inactive) | 
25 | COC(=O)c1ccccc1NC(=O)c1cnn(-c2ccc(F)cc2)c1-n1cccc1 | 27.9% (inactive) | 
26 | CCN1CCN(c2ncc3c(n2)CC(c2ccccc2O)CC3=O)CC1 (stereo not drawn) | 0.899% (inactive) | 
27 | COc1ccc(C2C(=O)N(C3CCCCC3)CC(=O)N2Cc2ccccc2Cl)cc1OC (stereo not drawn) | -0.663% (inactive) | 
28 | Cc1ccc(-c2cnc(C3CC3)o2)cc1S(=O)(=O)Nc1cccc(C)c1C | -1.63% (inactive) | 
29 | Cc1cc(OC(C)C(=O)Nc2sc3c(c2C(N)=O)CCCC3)ccc1Cl (stereo not drawn) | -3.34% (inactive) | 
30 | Cc1ccc(C)c(CN2C(=O)c3ccccc3S(=O)c3ccc(C(=O)N4CCOCC4)cc32)c1 (stereo not drawn) | 0.246% (inactive) | 
31 | CCn1c2c(c(=O)n3ncc(C(=O)N4CCN(c5ccccc5)CC4)c13)CN(Cc1ccc(OC)cc1)CC2 | 1.86% (inactive) | 
32 | Fc1ccc(-n2ncc3c(Nc4ccc(Oc5ccccc5)cc4)ncnc32)cc1 | -0.511% (inactive) | 
33 | COc1ccccc1NC(=O)CN1C(=O)c2ccccc2Sc2ccc(C(=O)N3CCCC3)cc21 | 12.1% (inactive) | 
34 | CCCOC(=O)Cc1c(O)c2ccccc2[nH]c1=O | 0.442% (inactive) | 
35 | CSc1ccc(C2c3c(oc4ccccc4c3=O)C(=O)N2CCCN2CCOCC2)cc1 (stereo not drawn) | -1.64% (inactive) | 
36 | COc1ccc(NS(=O)(=O)c2cc3c(cc2C)N(C(C)=O)CCO3)cc1 | 12.8% (inactive) | 
37 | CCC1CCCCN1Cc1c(O)ccc2c(=O)c(Oc3ccccc3Cl)c(C(F)(F)F)oc12 (stereo not drawn) | 6.03% (inactive) | 
38 | CCOc1cc(CNC(=O)c2sc3ncnc(N(C)C4CCCCC4)c3c2C)ccc1OC | -1.17% (inactive) | 
39 | Cc1ccc2ncc(C(=O)Nc3ccc(OC(F)(F)F)cc3)c(=O)n2c1 | -2.93% (inactive) | 
40 | O=C(NCc1ccc(F)cc1)c1ccc2nc(N3CCCCC3)sc2c1 | -0.827% (inactive) | 
41 | O=c1cc(CSc2ncn[nH]2)[nH]c2ccc(F)cc12 | 0.491% (inactive) | 
42 | COc1ccc(-c2nc3c4ccccc4n(CC(=O)Nc4ccc(C(C)=O)cc4)c(=O)n3n2)cc1 | -0.837% (inactive) | 
43 | Cc1cccc(NC(=O)CSc2nc3c(oc4ccccc43)c(=O)n2-c2ccc(F)cc2)c1 | -0.455% (inactive) | 
